PubChem BioAssay AID1259240 (Keith Lab, Institute of Cancer Science, University of …, 2017)
The source made the active and inactive calls. No stated cut-off is given here; in the data, active means fold change mostly below about -2 (no sharp cut-off); inactive means mostly above about -1.8.

assay: TERT promoter activity modulators, primary screen, cell-based, luciferase reporter, human (AID 1259240); conditions: A2780 TERT promoter luciferase reporter, 16 h; at 20 µM, fold versus average of vehicle-only wells

Fold change, inactive:
CCOc1ccc(OCC)c(NC(=O)C2CCCN(S(=O)(=O)c3cnc[nH]3)C2)c1 (stereo not given) 1.05, Cn1c(=O)c(=O)n(C)c2cc(S(=O)(=O)N3CCCC3C(=O)Nc3nccs3)ccc21 (stereo not given) 1.15, Cc1csc(NC(=O)C2CCCN(S(=O)(=O)c3c(C)[nH]c(=O)[nH]c3=O)C2)n1 (stereo not given) -1.1, Cc1cc(Cl)ccc1OCc1nc(-c2ccc(-n3cccc3)cc2)no1 -1.5, O=C(NC1CCCc2ccccc21)c1cccc(NC2=NC3CS(=O)(=O)CC3S2)c1 (stereo not given) 1.36, CCOC(=O)C1=C(CS(=O)(=O)c2ccc(F)cc2)NC(=O)NC1c1cc(OC)ccc1OC (stereo not given) 1.65, O=C1c2cccnc2C(=O)N1CNc1ccc(Cl)cc1 1.07, COC(=O)CSc1nnc2c3c4c(sc3nc(C)n12)CCCC4 -1.45, CCOC(=O)C1CCCN(c2c(NCCCN3CC(C)CC(C)C3)c(=O)c2=O)C1 (stereo not given) -1.02, CCNc1nc2c(c(=O)n(C)c(=O)n2C)n1Cc1ccc(Cl)cc1 1.15, C=CCN1CN=C(NS(=O)(=O)c2ccc(C)cc2)NC1 -1.75, COc1ccc(Nc2c(-c3cccc(O)c3)nc3ncccn23)cc1 1.03, CCOC(=O)CNC(=O)CSc1nc(C)nc2c1c(=O)n(C)c(=O)n2C 1.49

Fold change, active:
Cc1nc2cc(-c3ccccc3)nn2c(C)c1CCC(=O)NC(C)c1ccc2c(c1)OCCO2 (stereo not given) -3.95, C=CCn1c(Oc2ccccc2Cl)nc2c1c(=O)n(C)c(=O)n2C -2.84
